# Assays:
# Assay in all cases: DAPPL (digital affinity profiling via proximity ligation, sequencing); 10 mM Tris-HCl pH 7.5, 50 mM NaCl, 1 mM DTT, 4% glycerol, room temperature, 30 min; GST-TFs on glutathione beads, 16-mer random dsDNA library, 0.1% formaldehyde crosslink after washing; high values mean tight binding
# FEV = biological target: T1, FEV (Homo sapiens, UniProt Q99581 1-238); conditions: protein: recombinant; tags: N-terminal GST; dsDNA, one strand shown
# T1 sequence: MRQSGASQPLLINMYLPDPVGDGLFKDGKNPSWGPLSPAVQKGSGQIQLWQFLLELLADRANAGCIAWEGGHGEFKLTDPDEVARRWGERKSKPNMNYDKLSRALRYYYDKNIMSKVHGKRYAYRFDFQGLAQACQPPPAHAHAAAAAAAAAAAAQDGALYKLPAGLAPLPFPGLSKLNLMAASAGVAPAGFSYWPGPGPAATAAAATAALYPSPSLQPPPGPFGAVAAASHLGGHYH
# Summary of the method: (§1)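 Binding signal is each hexamer's read frequency for a factor divided by its frequency in the tag-only sample. The factors were GST-fused human transcription factors from yeast, captured on glutathione beads, DNA-barcoded and pooled with that sample. Pools were incubated with 200 nmole of a random double-stranded 16-mer DNA library in Tris/NaCl/DTT/glycerol buffer at room temperature for 30 min, then washed, crosslinked with 0.1% formaldehyde, proximity-ligated with BsaI/T4 ligase (1 h, 37 °C), PCR-amplified and sequenced on an Illumina NextSeq500.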
# ETV5 = ETV5 (Homo sapiens, UniProt P41161 1-510); conditions: protein: recombinant; tags: N-terminal GST; dsDNA, one strand shown
# Summary of the method: as §1
# HSF1 = HSF1 (Homo sapiens, UniProt Q00613 1-529); conditions: protein: recombinant; tags: N-terminal GST; chain copies: 3; dsDNA, one strand shown
# Summary of the method: as §1
# SPIC = biological target: T2, SPIC (Homo sapiens, UniProt Q8N5J4 1-248); conditions: protein: recombinant; tags: N-terminal GST; dsDNA, one strand shown
# T2 sequence: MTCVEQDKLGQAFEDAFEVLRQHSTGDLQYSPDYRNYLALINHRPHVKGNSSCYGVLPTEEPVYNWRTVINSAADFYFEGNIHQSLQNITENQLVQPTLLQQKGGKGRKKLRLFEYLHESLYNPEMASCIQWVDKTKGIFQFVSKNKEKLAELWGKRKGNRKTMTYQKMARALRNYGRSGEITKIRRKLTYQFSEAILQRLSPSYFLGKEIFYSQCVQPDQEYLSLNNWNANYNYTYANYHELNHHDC
# Summary of the method: as §1
# ELF4 = ELF4 (Homo sapiens, UniProt Q99607 1-663); conditions: protein: recombinant; tags: N-terminal GST; dsDNA, one strand shown
# Summary of the method: as §1
# ELK4 = biological target: T3, ELK4 (Homo sapiens, UniProt P28324-2 1-405); conditions: protein: recombinant; tags: N-terminal GST; dsDNA, one strand shown
# T3 sequence: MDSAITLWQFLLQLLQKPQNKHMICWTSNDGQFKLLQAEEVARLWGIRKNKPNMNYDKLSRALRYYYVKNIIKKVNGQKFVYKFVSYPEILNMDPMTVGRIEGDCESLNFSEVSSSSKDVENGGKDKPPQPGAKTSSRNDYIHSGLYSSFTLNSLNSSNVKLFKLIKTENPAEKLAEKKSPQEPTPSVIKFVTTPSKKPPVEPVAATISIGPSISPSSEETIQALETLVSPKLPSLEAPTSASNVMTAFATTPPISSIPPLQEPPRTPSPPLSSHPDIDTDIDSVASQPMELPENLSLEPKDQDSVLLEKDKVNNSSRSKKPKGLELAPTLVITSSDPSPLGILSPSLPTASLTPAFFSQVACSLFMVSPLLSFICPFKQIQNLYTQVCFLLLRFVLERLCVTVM
# Summary of the method: as §1
# ETV2 = biological target: T4, ETV2 (Homo sapiens, UniProt O00321 1-342); conditions: protein: recombinant; tags: N-terminal GST; dsDNA, one strand shown
# T4 sequence: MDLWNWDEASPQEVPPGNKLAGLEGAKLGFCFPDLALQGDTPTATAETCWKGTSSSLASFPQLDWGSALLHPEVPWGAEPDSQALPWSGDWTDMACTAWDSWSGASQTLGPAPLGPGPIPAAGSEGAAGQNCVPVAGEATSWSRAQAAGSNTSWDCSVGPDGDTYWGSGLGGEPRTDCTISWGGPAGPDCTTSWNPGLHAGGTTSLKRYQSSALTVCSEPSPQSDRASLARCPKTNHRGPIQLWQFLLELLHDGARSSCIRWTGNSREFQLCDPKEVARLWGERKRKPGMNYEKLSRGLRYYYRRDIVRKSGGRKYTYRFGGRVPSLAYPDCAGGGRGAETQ
# Summary of the method: as §1
# ELF3 = biological target: T5, ELF3 (Homo sapiens, UniProt P78545 1-371); conditions: protein: recombinant; tags: N-terminal GST; dsDNA, one strand shown
# T5 sequence: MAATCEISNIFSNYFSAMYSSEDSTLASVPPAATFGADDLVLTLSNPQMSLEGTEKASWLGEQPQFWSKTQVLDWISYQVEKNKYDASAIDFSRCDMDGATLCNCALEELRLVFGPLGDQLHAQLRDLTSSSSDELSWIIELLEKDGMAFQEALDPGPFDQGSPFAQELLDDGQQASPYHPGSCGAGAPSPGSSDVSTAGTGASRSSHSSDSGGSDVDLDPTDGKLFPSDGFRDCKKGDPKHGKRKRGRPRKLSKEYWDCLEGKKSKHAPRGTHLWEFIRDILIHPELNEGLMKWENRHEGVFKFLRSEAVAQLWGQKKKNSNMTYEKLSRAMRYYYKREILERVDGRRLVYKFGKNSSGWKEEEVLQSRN
# Summary of the method: as §1
# CRX = CRX (Homo sapiens, UniProt O43186 1-299); conditions: protein: recombinant; tags: N-terminal GST; dsDNA, one strand shown
# Summary of the method: as §1
# ETV1 = ETV1 (Homo sapiens, UniProt P50549 1-477); conditions: protein: recombinant; tags: N-terminal GST; dsDNA, one strand shown
# Summary of the method: as §1
# Chain of ELF4 (Q99607 whole entry): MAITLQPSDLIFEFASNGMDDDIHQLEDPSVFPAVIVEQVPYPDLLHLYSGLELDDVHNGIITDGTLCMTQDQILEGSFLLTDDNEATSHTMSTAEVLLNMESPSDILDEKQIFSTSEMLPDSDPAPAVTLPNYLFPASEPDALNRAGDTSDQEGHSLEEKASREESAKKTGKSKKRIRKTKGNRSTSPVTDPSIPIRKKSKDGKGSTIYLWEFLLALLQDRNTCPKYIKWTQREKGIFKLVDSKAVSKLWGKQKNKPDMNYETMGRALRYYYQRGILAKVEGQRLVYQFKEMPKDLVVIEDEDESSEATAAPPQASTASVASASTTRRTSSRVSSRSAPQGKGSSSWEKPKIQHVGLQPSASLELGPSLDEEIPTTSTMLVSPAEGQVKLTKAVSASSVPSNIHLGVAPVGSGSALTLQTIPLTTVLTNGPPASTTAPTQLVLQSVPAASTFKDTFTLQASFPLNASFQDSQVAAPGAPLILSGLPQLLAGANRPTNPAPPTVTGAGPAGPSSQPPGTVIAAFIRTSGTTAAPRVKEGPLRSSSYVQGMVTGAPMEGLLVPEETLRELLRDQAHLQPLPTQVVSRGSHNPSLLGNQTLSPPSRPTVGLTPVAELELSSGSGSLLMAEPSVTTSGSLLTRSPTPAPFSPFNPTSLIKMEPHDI
# Chain of ETV5 (P41161 whole entry): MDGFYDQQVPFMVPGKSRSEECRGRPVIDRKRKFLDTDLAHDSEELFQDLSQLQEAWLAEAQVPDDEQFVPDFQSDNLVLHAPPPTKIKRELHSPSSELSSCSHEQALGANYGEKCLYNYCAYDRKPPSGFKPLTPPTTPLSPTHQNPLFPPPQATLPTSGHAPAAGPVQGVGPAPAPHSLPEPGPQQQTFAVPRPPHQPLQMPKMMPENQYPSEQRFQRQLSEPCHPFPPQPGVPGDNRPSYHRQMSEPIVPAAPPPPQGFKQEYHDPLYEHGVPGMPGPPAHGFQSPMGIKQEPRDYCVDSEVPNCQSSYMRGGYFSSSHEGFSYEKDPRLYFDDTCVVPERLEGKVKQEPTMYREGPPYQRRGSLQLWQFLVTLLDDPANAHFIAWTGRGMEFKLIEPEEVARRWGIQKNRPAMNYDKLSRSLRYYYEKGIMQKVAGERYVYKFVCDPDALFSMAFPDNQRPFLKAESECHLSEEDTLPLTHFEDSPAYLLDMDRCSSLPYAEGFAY
# Chain of CRX (O43186 whole entry): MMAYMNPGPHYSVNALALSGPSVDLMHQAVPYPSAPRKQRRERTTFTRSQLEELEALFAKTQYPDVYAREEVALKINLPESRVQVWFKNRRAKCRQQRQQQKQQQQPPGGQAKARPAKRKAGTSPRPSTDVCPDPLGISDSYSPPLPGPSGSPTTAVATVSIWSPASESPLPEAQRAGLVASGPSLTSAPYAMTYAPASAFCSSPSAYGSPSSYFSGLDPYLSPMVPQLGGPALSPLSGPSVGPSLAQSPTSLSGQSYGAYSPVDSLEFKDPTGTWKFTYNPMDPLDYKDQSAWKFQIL
# Chain of HSF1 (Q00613 whole entry): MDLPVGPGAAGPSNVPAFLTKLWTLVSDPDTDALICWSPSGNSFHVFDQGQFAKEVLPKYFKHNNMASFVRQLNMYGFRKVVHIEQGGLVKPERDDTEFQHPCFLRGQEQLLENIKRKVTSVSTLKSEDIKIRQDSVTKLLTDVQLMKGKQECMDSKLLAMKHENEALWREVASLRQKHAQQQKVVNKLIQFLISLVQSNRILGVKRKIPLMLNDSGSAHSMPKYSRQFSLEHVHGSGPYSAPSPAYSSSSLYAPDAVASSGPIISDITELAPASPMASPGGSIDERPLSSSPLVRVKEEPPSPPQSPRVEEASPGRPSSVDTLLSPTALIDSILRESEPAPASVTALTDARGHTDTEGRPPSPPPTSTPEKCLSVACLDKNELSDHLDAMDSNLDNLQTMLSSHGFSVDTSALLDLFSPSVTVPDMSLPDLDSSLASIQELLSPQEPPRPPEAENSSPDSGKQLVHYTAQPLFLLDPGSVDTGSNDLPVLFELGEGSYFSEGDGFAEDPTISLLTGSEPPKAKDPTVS
# Chain of ETV1 (P50549 whole entry): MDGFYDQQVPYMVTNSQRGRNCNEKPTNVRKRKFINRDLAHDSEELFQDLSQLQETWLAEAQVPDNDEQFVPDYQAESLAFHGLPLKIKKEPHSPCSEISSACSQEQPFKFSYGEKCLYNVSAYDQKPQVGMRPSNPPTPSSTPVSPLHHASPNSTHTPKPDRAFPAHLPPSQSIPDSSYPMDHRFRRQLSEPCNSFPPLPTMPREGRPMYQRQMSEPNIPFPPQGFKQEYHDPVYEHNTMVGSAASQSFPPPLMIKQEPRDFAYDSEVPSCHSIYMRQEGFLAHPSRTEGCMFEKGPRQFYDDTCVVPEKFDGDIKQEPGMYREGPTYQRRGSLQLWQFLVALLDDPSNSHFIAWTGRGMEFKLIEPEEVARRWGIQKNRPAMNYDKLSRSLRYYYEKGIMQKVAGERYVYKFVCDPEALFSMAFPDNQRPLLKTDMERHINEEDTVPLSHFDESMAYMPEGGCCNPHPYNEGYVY
sequence,measurement,setting,value
CTTTTA,binding signal,FEV,"1.36 fold enrichment (6-mer frequency, TF over GST control)"
same,binding signal,ETV5,"1.29 fold enrichment (6-mer frequency, TF over GST control)"
same,binding signal,HSF1,"1.3 fold enrichment (6-mer frequency, TF over GST control)"
same,binding signal,SPIC,"1.49 fold enrichment (6-mer frequency, TF over GST control)"
same,binding signal,ELF4,"1.43 fold enrichment (6-mer frequency, TF over GST control)"
same,binding signal,ELK4,"1.21 fold enrichment (6-mer frequency, TF over GST control)"
same,binding signal,ETV2,"1.28 fold enrichment (6-mer frequency, TF over GST control)"
same,binding signal,ELF3,"1.34 fold enrichment (6-mer frequency, TF over GST control)"
same,binding signal,CRX,"1.61 fold enrichment (6-mer frequency, TF over GST control)"
same,binding signal,ETV1,"1.41 fold enrichment (6-mer frequency, TF over GST control)"

# Source: publication PMC7862700, “An all-to-all approach to the identification of sequence-specific readers for epigenetic DNA modifications on cytosine”
